The first assay addresses T1, ETV3L (Homo sapiens, UniProt Q6ZN32 1-361).
T1 sequence: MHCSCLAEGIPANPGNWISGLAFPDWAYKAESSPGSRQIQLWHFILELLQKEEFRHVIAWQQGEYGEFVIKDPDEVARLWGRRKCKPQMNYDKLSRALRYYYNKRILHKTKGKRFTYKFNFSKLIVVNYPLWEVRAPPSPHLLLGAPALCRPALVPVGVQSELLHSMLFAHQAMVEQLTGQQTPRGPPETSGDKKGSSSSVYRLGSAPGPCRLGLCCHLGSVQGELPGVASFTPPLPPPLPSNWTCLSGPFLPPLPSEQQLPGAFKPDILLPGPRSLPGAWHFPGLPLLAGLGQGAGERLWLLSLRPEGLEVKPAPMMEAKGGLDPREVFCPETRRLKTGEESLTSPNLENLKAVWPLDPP
Put plainly: DAPPL (digital affinity profiling via proximity ligation, sequencing); 10 mM Tris-HCl pH 7.5, 50 mM NaCl, 1 mM DTT, 4% glycerol, room temperature, 30 min; GST-TFs on glutathione beads, 16-mer random dsDNA library, 0.1% formaldehyde crosslink after washing; high values mean tight binding. Particulars: protein: recombinant; tags: N-terminal GST; dsDNA, one strand shown. The method, boiled down:
(§1)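 A tag-only sample was pooled with DNA-barcoded human transcription factors that had been expressed in yeast as GST fusions and captured on glutathione beads. The pools were incubated for 30 min at room temperature with 200 nmole of a random double-stranded 16-mer DNA library in Tris/NaCl/DTT/glycerol buffer, then washed, crosslinked with 0.1% formaldehyde, proximity-ligated (BsaI/T4 ligase, 1 h, 37 °C), PCR-amplified and sequenced on an Illumina NextSeq500. Binding signal is each hexamer's read frequency for a factor divided by its frequency for the tag-only sample.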
With TTCCCG, the binding signal was 1.9 fold enrichment (6-mer frequency, TF over GST control).
Take CTTCCT: the binding signal was 3.08 fold enrichment (6-mer frequency, TF over GST control).
Still for that read-out and setting: then TTGAAA, with 1.23 fold enrichment (6-mer frequency, TF over GST control); and TACTCT, with 1.37 fold enrichment (6-mer frequency, TF over GST control).
The same measure, in the same setting: in the case of TCCTCA it was 1.62 fold enrichment (6-mer frequency, TF over GST control); in that of CCTCCC, 1.49 fold enrichment (6-mer frequency, TF over GST control); in that of TGGTTT, 1.51 fold enrichment (6-mer frequency, TF over GST control).
On the same count and under the same terms, in the case of ATGAAC it was 1.28 fold enrichment (6-mer frequency, TF over GST control).
Take AACCTG: the binding signal was 1.08 fold enrichment (6-mer frequency, TF over GST control).
For ACAGCT, the binding signal is 1.19 fold enrichment (6-mer frequency, TF over GST control).
For the sequence AAATCA, the binding signal is 1.27 fold enrichment (6-mer frequency, TF over GST control).
Still for that read-out and setting: in the case of TGGACT it was 1.22 fold enrichment (6-mer frequency, TF over GST control).
TGAACT: the binding signal is 1.23 fold enrichment (6-mer frequency, TF over GST control).
Take AATCCC: the binding signal was 1.29 fold enrichment (6-mer frequency, TF over GST control).
In the case of TAAAGT, the binding signal was 1.29 fold enrichment (6-mer frequency, TF over GST control).
As for CCTGGA, the binding signal is 1.49 fold enrichment (6-mer frequency, TF over GST control).
As to AAACCA, the binding signal is 1.18 fold enrichment (6-mer frequency, TF over GST control).
Still for that read-out and setting: then CTGTCT, with 1.37 fold enrichment (6-mer frequency, TF over GST control); and GCTCCA, with 1.26 fold enrichment (6-mer frequency, TF over GST control).
For the sequence CTTGGG, the binding signal was 1.26 fold enrichment (6-mer frequency, TF over GST control).
Regarding CTCCTT, the binding signal is 1.76 fold enrichment (6-mer frequency, TF over GST control).
In the case of CTGTAT, the binding signal was 1.24 fold enrichment (6-mer frequency, TF over GST control).
For ATGCTC, the binding signal is 1.51 fold enrichment (6-mer frequency, TF over GST control).
With CTATAT, the binding signal is 1.4 fold enrichment (6-mer frequency, TF over GST control).
As to CTCCAA, the binding signal was 1.28 fold enrichment (6-mer frequency, TF over GST control).
For the sequence CTCAAT, the binding signal was 1.36 fold enrichment (6-mer frequency, TF over GST control).
For the sequence CCTAAT, the binding signal was 1.33 fold enrichment (6-mer frequency, TF over GST control).
As for CTGGCT, the binding signal was 1.3 fold enrichment (6-mer frequency, TF over GST control).
On the same count and under the same terms, in the case of TATTTG it was 1.47 fold enrichment (6-mer frequency, TF over GST control).
The same measure, in the same setting: then CTTCGA, with 1.37 fold enrichment (6-mer frequency, TF over GST control); and ACTATG, with 1.2 fold enrichment (6-mer frequency, TF over GST control).
On to TAAACT, for which the binding signal was 1.17 fold enrichment (6-mer frequency, TF over GST control).
On the same count and under the same terms, in the case of ATTCAC it was 1.21 fold enrichment (6-mer frequency, TF over GST control); in that of CTACAC, 1.4 fold enrichment (6-mer frequency, TF over GST control).
On to GTATTT, for which the binding signal was 1.62 fold enrichment (6-mer frequency, TF over GST control).
Turning to AATTTC, the binding signal was 1.73 fold enrichment (6-mer frequency, TF over GST control).
TTTCAC: the binding signal is 1.36 fold enrichment (6-mer frequency, TF over GST control).
Take CTCGTC: the binding signal was 1.24 fold enrichment (6-mer frequency, TF over GST control).
As for CCTTCT, the binding signal was 1.62 fold enrichment (6-mer frequency, TF over GST control).
Still for that read-out and setting: then TTACGG, with 1.22 fold enrichment (6-mer frequency, TF over GST control).

A further assay deals with T2, ETS2 (Homo sapiens, UniProt P15036 1-469).
T2 sequence: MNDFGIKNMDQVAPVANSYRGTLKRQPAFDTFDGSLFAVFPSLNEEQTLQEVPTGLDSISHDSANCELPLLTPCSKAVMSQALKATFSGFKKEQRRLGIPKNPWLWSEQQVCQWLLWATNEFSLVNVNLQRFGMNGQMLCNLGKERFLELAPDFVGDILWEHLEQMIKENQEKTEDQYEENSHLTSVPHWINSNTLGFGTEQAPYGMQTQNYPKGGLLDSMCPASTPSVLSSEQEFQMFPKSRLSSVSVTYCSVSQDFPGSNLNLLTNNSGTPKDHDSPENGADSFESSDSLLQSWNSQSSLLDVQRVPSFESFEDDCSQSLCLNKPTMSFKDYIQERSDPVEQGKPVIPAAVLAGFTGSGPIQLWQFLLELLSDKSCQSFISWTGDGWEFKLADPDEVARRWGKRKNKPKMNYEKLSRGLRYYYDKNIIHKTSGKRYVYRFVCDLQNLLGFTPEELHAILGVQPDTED
Described as above. The conditions noted are these: protein: recombinant; tags: N-terminal GST; dsDNA, one strand shown. The method, boiled down:
as §1
For the sequence TTCCCG, the binding signal is 1.97 fold enrichment (6-mer frequency, TF over GST control).
Turning to CTTCCT, the binding signal is 3.37 fold enrichment (6-mer frequency, TF over GST control).
With TTGAAA, the binding signal was 1.24 fold enrichment (6-mer frequency, TF over GST control).
Take TACTCT: the binding signal is 1.3 fold enrichment (6-mer frequency, TF over GST control).
As for TCCTCA, the binding signal is 1.56 fold enrichment (6-mer frequency, TF over GST control).
Consider CCTCCC, for which the binding signal is 1.58 fold enrichment (6-mer frequency, TF over GST control).
In the case of TGGTTT, the binding signal is 1.54 fold enrichment (6-mer frequency, TF over GST control).
Turning to ATGAAC, the binding signal was 1.29 fold enrichment (6-mer frequency, TF over GST control).
Consider AACCTG, for which the binding signal is 1.27 fold enrichment (6-mer frequency, TF over GST control).
Regarding ACAGCT, the binding signal was 1.12 fold enrichment (6-mer frequency, TF over GST control).
As to AAATCA, the binding signal was 1.22 fold enrichment (6-mer frequency, TF over GST control).
As to TGGACT, the binding signal was 1.27 fold enrichment (6-mer frequency, TF over GST control).
Turning to TGAACT, the binding signal was 1.23 fold enrichment (6-mer frequency, TF over GST control).
On to AATCCC, for which the binding signal is 1.25 fold enrichment (6-mer frequency, TF over GST control).
The same measure, in the same setting: then TAAAGT, with 1.22 fold enrichment (6-mer frequency, TF over GST control); and CCTGGA, with 1.52 fold enrichment (6-mer frequency, TF over GST control); and AAACCA, with 1.17 fold enrichment (6-mer frequency, TF over GST control).
With CTGTCT, the binding signal is 1.4 fold enrichment (6-mer frequency, TF over GST control).
Turning to GCTCCA, the binding signal is 1.21 fold enrichment (6-mer frequency, TF over GST control).
For the sequence CTTGGG, the binding signal was 1.28 fold enrichment (6-mer frequency, TF over GST control).
For CTCCTT, the binding signal is 1.76 fold enrichment (6-mer frequency, TF over GST control).
Consider CTGTAT, for which the binding signal was 1.22 fold enrichment (6-mer frequency, TF over GST control).
In the case of ATGCTC, the binding signal is 1.42 fold enrichment (6-mer frequency, TF over GST control).
For CTATAT, the binding signal is 1.54 fold enrichment (6-mer frequency, TF over GST control).
For CTCCAA, the binding signal is 1.32 fold enrichment (6-mer frequency, TF over GST control).
Take CTCAAT: the binding signal was 1.21 fold enrichment (6-mer frequency, TF over GST control).
Same read-out and setting: then CCTAAT, with 1.33 fold enrichment (6-mer frequency, TF over GST control).
On the same count and under the same terms, in the case of CTGGCT it was 1.19 fold enrichment (6-mer frequency, TF over GST control).
On to TATTTG, for which the binding signal was 1.41 fold enrichment (6-mer frequency, TF over GST control).
For CTTCGA, the binding signal is 1.36 fold enrichment (6-mer frequency, TF over GST control).
The same measure, in the same setting: in the case of ACTATG it was 1.3 fold enrichment (6-mer frequency, TF over GST control).
With TAAACT, the binding signal was 1.18 fold enrichment (6-mer frequency, TF over GST control).
Regarding ATTCAC, the binding signal was 1.29 fold enrichment (6-mer frequency, TF over GST control).
Take CTACAC: the binding signal is 1.25 fold enrichment (6-mer frequency, TF over GST control).
As for GTATTT, the binding signal is 1.7 fold enrichment (6-mer frequency, TF over GST control).
Turning to AATTTC, the binding signal was 1.83 fold enrichment (6-mer frequency, TF over GST control).
As to TTTCAC, the binding signal was 1.32 fold enrichment (6-mer frequency, TF over GST control).
Turning to CTCGTC, the binding signal was 1.46 fold enrichment (6-mer frequency, TF over GST control).
Turning to CCTTCT, the binding signal was 1.53 fold enrichment (6-mer frequency, TF over GST control).
Still for that read-out and setting: then TTACGG, with 1.43 fold enrichment (6-mer frequency, TF over GST control).

The next assay addresses T3, SPDEF (Homo sapiens, UniProt O95238 1-335).
T3 sequence: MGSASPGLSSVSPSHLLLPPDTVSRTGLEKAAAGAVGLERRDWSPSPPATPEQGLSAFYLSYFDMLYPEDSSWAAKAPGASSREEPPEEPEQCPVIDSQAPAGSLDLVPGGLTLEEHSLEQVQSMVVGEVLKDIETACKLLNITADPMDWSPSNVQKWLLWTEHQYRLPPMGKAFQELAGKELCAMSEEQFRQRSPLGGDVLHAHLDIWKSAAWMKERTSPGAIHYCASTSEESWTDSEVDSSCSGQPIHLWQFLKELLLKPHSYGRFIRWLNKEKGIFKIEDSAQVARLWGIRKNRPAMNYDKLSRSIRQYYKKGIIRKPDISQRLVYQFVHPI
Described as above. Particulars: protein: recombinant; tags: N-terminal GST; dsDNA, one strand shown. The method, boiled down:
as §1
Take TTCCCG: the binding signal was 2.05 fold enrichment (6-mer frequency, TF over GST control).
Same read-out and setting: then CTTCCT, with 2.74 fold enrichment (6-mer frequency, TF over GST control).
The same measure, in the same setting: in the case of TTGAAA it was 1.07 fold enrichment (6-mer frequency, TF over GST control); in that of TACTCT, 1.39 fold enrichment (6-mer frequency, TF over GST control).
Turning to TCCTCA, the binding signal was 1.59 fold enrichment (6-mer frequency, TF over GST control).
With CCTCCC, the binding signal was 1.38 fold enrichment (6-mer frequency, TF over GST control).
Consider TGGTTT, for which the binding signal is 1.49 fold enrichment (6-mer frequency, TF over GST control).
On to ATGAAC, for which the binding signal is 1.18 fold enrichment (6-mer frequency, TF over GST control).
For the sequence AACCTG, the binding signal was 1.13 fold enrichment (6-mer frequency, TF over GST control).
For ACAGCT, the binding signal is 1.02 fold enrichment (6-mer frequency, TF over GST control).
Same read-out and setting: in the case of AAATCA it was 1.12 fold enrichment (6-mer frequency, TF over GST control); in that of TGGACT, 1.2 fold enrichment (6-mer frequency, TF over GST control).
Same read-out and setting: then TGAACT, with 1.16 fold enrichment (6-mer frequency, TF over GST control).
AATCCC: the binding signal is 1.36 fold enrichment (6-mer frequency, TF over GST control).
On to TAAAGT, for which the binding signal is 1.15 fold enrichment (6-mer frequency, TF over GST control).
Take CCTGGA: the binding signal is 1.57 fold enrichment (6-mer frequency, TF over GST control).
On to AAACCA, for which the binding signal is 1.1 fold enrichment (6-mer frequency, TF over GST control).
The same measure, in the same setting: then CTGTCT, with 1.44 fold enrichment (6-mer frequency, TF over GST control).
As to GCTCCA, the binding signal was 1.19 fold enrichment (6-mer frequency, TF over GST control).
Regarding CTTGGG, the binding signal was 1.21 fold enrichment (6-mer frequency, TF over GST control).

These data come from PMC7862700, “An all-to-all approach to the identification of sequence-specific readers for epigenetic DNA modifications on cytosine”.
